According to PubChem BioAssay (NCATS):
Where “and” joins values, the source holds several entries; their conditions need not be identical. Equal values may be shown once. Results filed as inconclusive are left out. Calls of active or inactive are those of the source. Calls follow the shape of the dose curve; as a rule, active = well fitted curve in the direction sought with a large enough effect; inconclusive = small, poorly fitted or top-dose-only effect, or another doubt; inactive = no such curve, though single readings can be large; an effect the other way counts as inactive or inconclusive.

Experiments:
[1] = target: Cytochrome P450 3A7 (Homo sapiens) (UniProt P24462); assay: Cytochrome P450 family 3 subfamily A member 7 (CYP3A7) small molecule antagonists: luciferase biochemical qHTS assay (AID 1963596); also: nearly all actives have a fitted effect of over 40% in size; also: potency is read from the fitted curve at half-maximal effect
Outline: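 Biochemical CYP3A7 activity measured with P450-Glo system: luciferin formed from proluciferin substrate in NADPH-driven reaction (1 h, room temperature) after 10 min compound preincubation. Signal in relative luminescence units.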

[2] = Viability qHTS for spleen associated tyrosine kinase inhibitor (SYKi) drug resistant MV4-11 cells (AID 1963824); also: nearly all actives have a fitted effect of over 35% in size; also: potency is read from the fitted curve at half-maximal effect
Outline: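 CellTiter-Glo luminescence, read 10 min after reagent addition, reports viability after a 72 hr compound exposure. Cells are an MV4-11 line made resistant to SYK inhibition, seeded at 500 per well onto compound-containing plates.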

[3] = Quantitative highthroughput screen to assess conditional lethalithy of NOMO1 cells grown in RPMI1640 with untreated serum (RPMI+s) (AID 1963876); also: nearly all actives have a fitted effect of over 35% in size; also: potency is read from the fitted curve at half-maximal effect;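 as to Viability: 100% = DMSO wells and 0% = empty wells without cells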
Outline: (§1)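 Each medium arm—HPLM with 10% dialyzed FBS, or RPMI1640 with 5 mM glucose and 10% untreated or dialyzed FBS—was screened against an 11-point, 3-fold compound titration for 48 h at 37 °C, with CellTiter-Glo luminescence as endpoint.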

[4] = Quantitative highthroughput screen to assess conditional lethalithy of NOMO1 cells grown in RPMI1640 with dialyzed fetal bovine serum (RPMI+ds) (AID 1963877);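 also: series mostly up to about 46 µM; 100% = DMSO control wells and 0% = empty wells; nearly all actives have a fitted effect of over 30% in size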
Outline: as §1

[5] = Quantitative highthroughput screen to assess conditional lethalithy of P12 Ichikawa cells grown in RPMI1640 with dialyzed fetal bovine serum (RPMI+ds) (AID 1963880); conditions: Potency: P12-Ichikawa viability; also: nearly all actives have a fitted effect of over 35% in size; also: potency is read from the fitted curve at half-maximal effect;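 as to Viability: 100% = DMSO wells and 0% = empty wells on each plate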
Outline: as §1

[6] = Quantitative highthroughput screen to assess conditional lethalithy of P12 Ichikawa cells grown in RPMI1640 with untreated serum (RPMI+s) (AID 1963881); conditions: Potency: viability; also: nearly all actives have a fitted effect of over 35% in size; also: potency is read from the fitted curve at half-maximal effect;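 as to Viability: series mostly up to about 46 µM; 100% = DMSO wells and 0% = empty wells without cells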
Outline: as §1

[7] = Cellular viability qHTS for adrenocortical cancer (ACC) cell line SW-13 (AID 1963989); conditions: SW-13 ACC cells viability, CellTiter-Glo, 48 h; activity (max response): hits give low values; also: nearly all actives have a fitted effect of over 65% in size; also: potency is read from the fitted curve at half-maximal effect;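 as to activity (max response): cells grown in serum-free medium with ITS supplement; % is scaled to controls: 0 for no effect and ±100 for the full control effect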
Outline: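 SW-13 cells in ITS-supplemented serum-free DMEM were plated overnight, then exposed for 48 h at 37C to compound titrations (up to 46 uM final). Viability was read by CellTiter-Glo luminescence; four-parameter logistic fits gave IC50 and efficacy.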

[8] = Cellular viability qHTS for adrenocortical cancer (ACC) cell line NCI-H295R (AID 1963990); also: nearly all actives have a fitted effect of over 60% in size; also: potency is read from the fitted curve at half-maximal effect
Outline: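 Luminescent ATP read-out (CellTiter-Glo, 20 min RT) after 48 h drug exposure of NCI-H295R cells; a titration up to 46 uM final. Data normalized to doxorubicin (100% inhibition) and DMSO (0%); 4-parameter fit gives IC50, max response.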

[9] = Quantitative highthroughput screen to assess conditional lethalithy of P12 Ichikawa cells grown in Human Plasma-Like Medium with dialyzed fetal bovine serum (HPLM+ds) (AID 1963879); conditions: Potency: viability; also: nearly all actives have a fitted effect of over 35% in size; also: potency is read from the fitted curve at half-maximal effect; as to Viability: series mostly up to about 46 µM
Outline: as §1

[10] = Quantitative highthroughput screen to assess conditional lethalithy of SEM cells grown in RPMI1640 with unreated serum (RPMI+s) (AID 1963883); also: nearly all actives have a fitted effect of over 35% in size; also: potency is read from the fitted curve at half-maximal effect;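 as to Viability: 100% = DMSO wells and 0% = empty wells without cells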
Outline: as §1

[11] = Quantitative highthroughput screen to assess conditional lethalithy of NOMO1 cells grown in Human Plasma-Like Medium with dialyzed fetal bovine serum (HPLM+ds) (AID 1963878)
Outline: as §1

[12] = Quantitative highthroughput screen to assess conditional lethalithy of SEM cells grown in Human Plasma-Like Medium with dialyzed fetal bovine serum (HPLM+ds) (AID 1963882)
Outline: as §1

[13] = Quantitative highthroughput screen to assess conditional lethalithy of SEM cells grown in RPMI1640 with dialyzed fetal bovine serum (RPMI+ds) (AID 1963884)
Outline: as §1

Chain of Cytochrome P450 3A7 (Homo sapiens) (P24462 whole entry, looked up): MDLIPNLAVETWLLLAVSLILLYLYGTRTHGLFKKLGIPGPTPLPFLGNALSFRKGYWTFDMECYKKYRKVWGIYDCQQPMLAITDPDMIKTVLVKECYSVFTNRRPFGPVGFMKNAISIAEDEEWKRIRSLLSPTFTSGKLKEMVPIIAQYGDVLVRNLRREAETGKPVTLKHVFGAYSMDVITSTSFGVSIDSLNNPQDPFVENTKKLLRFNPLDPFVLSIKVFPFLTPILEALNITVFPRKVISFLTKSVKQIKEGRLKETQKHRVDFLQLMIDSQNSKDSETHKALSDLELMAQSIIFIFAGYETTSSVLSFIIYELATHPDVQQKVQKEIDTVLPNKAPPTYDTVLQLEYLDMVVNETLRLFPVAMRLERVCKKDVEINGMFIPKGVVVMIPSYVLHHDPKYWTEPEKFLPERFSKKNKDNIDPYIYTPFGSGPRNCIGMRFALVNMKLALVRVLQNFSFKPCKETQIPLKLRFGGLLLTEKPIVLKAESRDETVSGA

O=c1[nH]cnc2[nH]ncc12
inactive: Potency [1] | Potency [2] | Potency [3] | Potency [4] | Potency [5] | Potency [6] | activity (max response) [7] 1.44% and -3.08% | Potency [8]

C#CCC(Cc1cnc2nc(N)nc(N)c2n1)c1ccc(C(=O)N[C@@H](CCC(=O)O)C(=O)O)cc1 (stereo partly specified)
inactive: Potency [1]
active: Potency [2] 2.1 nM | Potency [3] 187 nM | Potency [9] 37.2 nM | Potency [10] 59 nM | Potency [7] 35.5 nM | Potency [8] 15.8 nM

O=c1c(O)c(-c2ccc(O)cc2O)oc2cc(O)cc(O)c12
inactive: Potency [1] | Potency [2] | Potency [3] | Potency [4] | activity (max response) [7] 14.7% | Potency [8]

CCC[C@H](N[C@@H](C)C(=O)N1[C@H](C(=O)O)C[C@@H]2CCCC[C@@H]21)C(=O)O
inactive: Potency [1] | Potency [2]

CCC(=O)N1CCOc2c(cc(-c3ccc(OC)c(OC)c3)cc2OC[C@H]2CCCN(C)C2)C1
active: Potency [2] 7310 nM
inactive: Potency [1]

O=C(C1CC1)N1CC[C@@H](Cc2n[nH]c(=O)n2-c2ccc(-c3ccc4occc4c3)cc2)C1
inactive: Potency [3] | Potency [4] | Potency [11] | Potency [9] | Potency [5] | Potency [6]
active: Potency [1] 536 nM | Potency [2] 18600 nM

Cc1cn([C@@H]2C[C@@H](O)[C@H](CO)O2)c(=O)[nH]c1=O
inactive: Potency [1] | Potency [2] | Potency [3] | Potency [8]
active: Potency [9] 23500 nM | Potency [5] 23500 nM | Potency [6] 26400 nM

CC[C@H](NC(C)C)[C@H](O)c1ccc(O)c2[nH]c(=O)ccc12
inactive: Potency [1] | Potency [2] | Potency [3] | Potency [4] | Potency [11] | Potency [9] | Potency [6] | Potency [12] | Potency [10] | Potency [13] | activity (max response) [7] 3.1% and 13.3%
